The text below walks through data of ChEMBL document CHEMBL3988442, “University of Dundee, Small-Polar-MMV Screening Library” (2021).

The structures appear in SMILES notation. For some assays here: Entries with a potency or affinity are not part of this list.

Design in all cases: scale not given: direction of the effect not stated beside the values
Test [1] concerns the target Protein translocase subunit SecA (Escherichia coli (strain K12)) (UniProt P10408). The experiment in a line: Assay to Identify E. coli SecA ATPase Inhibitors. The format is functional. To be noted: 30 µM.
For test [2], the target named is T1, Ubiquitin-activating enzyme e1, putative (Leishmania donovani (strain BPK282A1)) (UniProt E9BSI1).
T1 sequence (whole entry): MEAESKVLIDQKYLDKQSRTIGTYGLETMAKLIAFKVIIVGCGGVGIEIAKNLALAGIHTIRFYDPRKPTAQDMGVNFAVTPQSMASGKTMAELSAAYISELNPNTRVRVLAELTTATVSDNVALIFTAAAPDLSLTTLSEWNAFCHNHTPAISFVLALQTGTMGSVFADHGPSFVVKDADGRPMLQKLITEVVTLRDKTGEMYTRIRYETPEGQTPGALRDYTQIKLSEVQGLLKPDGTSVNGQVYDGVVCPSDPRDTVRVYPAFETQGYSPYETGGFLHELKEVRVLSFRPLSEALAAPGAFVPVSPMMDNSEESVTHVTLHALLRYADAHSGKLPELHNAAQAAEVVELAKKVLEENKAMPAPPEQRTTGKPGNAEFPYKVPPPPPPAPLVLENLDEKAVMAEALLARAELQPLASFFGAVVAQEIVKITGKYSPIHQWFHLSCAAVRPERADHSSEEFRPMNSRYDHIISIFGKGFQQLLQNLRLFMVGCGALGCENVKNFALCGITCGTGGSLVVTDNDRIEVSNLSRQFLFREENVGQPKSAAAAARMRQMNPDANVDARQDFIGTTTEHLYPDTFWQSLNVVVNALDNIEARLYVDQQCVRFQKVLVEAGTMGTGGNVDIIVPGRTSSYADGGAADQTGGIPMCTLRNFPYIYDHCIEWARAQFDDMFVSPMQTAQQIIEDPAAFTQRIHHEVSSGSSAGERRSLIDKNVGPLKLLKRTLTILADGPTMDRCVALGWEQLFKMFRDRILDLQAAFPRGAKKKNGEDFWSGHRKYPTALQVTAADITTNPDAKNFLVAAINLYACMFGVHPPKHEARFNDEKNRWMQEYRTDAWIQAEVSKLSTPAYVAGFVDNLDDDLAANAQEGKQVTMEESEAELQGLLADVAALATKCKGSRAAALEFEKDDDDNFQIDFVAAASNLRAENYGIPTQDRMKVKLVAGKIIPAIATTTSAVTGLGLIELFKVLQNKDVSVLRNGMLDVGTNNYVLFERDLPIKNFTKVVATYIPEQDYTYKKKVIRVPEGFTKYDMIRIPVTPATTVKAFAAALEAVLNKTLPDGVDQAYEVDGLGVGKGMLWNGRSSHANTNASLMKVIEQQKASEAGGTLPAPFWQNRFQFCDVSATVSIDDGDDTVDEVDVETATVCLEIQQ
Put plainly: Leishmania donovani Ubiquitin Activating Enzyme (LdE1). The format is functional. To be noted: 30 µM.

The target of test [3] is AMP-activated protein kinase, AMPK (Homo sapiens) (UniProt P54646+O43741+P54619+Q9UGJ0+Q9Y478+Q13131+Q9UGI9). Put plainly: AMP-dependent Kinase enzyme assay. An in vitro enzyme assay that detects ADP turnover that is directly proportional to AMPK activity. This uses naive AMPK that is activated during the assay with MK-8722. The format is functional. To be noted: 30 µM.

Test [4] deals with Sialic acid-binding Ig-like lectin 9 (Homo sapiens) (UniProt Q9Y336). The experiment in a line: Hs-Siglec9 ALPHAscreen SOP 20170721. To be noted: 10 µM. For orientation: Alpha assays give light when donor and acceptor beads are brought close together.
Chain of Sialic acid-binding Ig-like lectin 9 (Homo sapiens) (Q9Y336 whole entry): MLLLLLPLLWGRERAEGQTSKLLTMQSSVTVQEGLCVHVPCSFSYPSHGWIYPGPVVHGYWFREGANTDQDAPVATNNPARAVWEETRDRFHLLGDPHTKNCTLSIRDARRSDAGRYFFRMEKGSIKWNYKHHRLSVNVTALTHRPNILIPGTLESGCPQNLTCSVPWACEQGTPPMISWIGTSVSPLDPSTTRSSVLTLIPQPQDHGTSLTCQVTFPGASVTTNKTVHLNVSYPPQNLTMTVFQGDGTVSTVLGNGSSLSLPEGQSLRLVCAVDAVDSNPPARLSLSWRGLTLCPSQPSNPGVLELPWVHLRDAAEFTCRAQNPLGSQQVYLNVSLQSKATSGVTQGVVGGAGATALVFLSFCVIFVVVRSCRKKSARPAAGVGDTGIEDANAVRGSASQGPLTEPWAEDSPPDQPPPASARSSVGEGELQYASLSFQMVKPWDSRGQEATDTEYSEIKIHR
In another test the test system is Trypanosoma cruzi. The experiment in a line: Trypanosoma cruzi phosphomannomutase and mannose-1-phosphate guanylyltransferase assay. The settings on record: 10 µM. The format is functional.
Test [5] addresses T2, Arginase-2, mitochondrial (Homo sapiens) (UniProt P78540).
T2 sequence (whole entry): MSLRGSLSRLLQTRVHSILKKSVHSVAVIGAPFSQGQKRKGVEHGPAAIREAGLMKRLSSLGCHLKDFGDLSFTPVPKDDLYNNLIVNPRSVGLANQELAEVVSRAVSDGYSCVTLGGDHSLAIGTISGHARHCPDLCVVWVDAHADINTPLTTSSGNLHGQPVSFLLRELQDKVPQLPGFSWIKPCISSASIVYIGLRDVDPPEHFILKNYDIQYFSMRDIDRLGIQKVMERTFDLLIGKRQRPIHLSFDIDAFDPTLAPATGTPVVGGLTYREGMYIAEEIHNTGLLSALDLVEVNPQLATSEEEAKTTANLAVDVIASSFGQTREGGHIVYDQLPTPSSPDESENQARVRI
Put plainly: in vitro enzyme assay to detect the production of urea directly proportional to the activity of Arginase II. Further: in the data most compounds retested in dose-response had high values. The format is functional. To be noted: 33.3 µM.

The target in test [6] is T3, Proteasome subunit beta (Trypanosoma cruzi) (UniProt O96673).
T3 sequence (whole entry): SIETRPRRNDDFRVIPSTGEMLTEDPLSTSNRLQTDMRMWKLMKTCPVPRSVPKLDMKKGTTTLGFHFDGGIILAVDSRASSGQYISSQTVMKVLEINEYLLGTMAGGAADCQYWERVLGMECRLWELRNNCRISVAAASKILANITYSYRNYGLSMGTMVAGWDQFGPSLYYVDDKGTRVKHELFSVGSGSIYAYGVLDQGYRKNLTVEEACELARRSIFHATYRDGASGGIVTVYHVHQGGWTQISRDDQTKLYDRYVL
The experiment in a line: Trypanosoma cruzi proteasome chymotrypsin-like activity (TcProtChymo) assay. Further: in the data most compounds retested in dose-response had high values. The format is functional. The settings on record: 9.37 µM.

The species entered for another test is Homo sapiens. Put plainly: To identify inhibition of the IFN signalling (Jak-Stat) pathway via expression of an eGFP reporter gene under the control of an IFN-stimulated response element (ISRE) containing MxA promoter. To be noted: 30 µM. The format is functional. In general terms: Reporter assays use an easily measured gene product as a stand-in for the process of interest.

In test [7] the target is T4, Tyrosyl-tRNA synthetase, putative (Trypanosoma cruzi (strain CL Brener)) (UniProt Q4DSP6).
T4 sequence (whole entry): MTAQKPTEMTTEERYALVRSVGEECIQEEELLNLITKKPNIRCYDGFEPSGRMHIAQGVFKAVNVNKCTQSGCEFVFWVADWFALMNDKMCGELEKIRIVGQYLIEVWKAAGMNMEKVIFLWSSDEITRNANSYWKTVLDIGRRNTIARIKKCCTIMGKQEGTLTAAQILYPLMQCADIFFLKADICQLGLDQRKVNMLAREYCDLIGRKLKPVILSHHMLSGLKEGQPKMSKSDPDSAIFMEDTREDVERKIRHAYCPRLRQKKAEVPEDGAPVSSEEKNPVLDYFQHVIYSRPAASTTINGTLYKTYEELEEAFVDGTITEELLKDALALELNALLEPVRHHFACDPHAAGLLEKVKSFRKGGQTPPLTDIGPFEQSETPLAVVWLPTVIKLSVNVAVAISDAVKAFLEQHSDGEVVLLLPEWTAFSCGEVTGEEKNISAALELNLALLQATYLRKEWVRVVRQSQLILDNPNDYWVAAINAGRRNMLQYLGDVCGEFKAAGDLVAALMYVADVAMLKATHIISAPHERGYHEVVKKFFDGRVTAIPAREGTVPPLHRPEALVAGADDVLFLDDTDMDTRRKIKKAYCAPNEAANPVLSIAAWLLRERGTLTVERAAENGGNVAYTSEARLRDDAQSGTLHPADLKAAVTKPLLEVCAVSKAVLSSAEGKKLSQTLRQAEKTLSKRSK
Put plainly: Trypanosoma cruzi tyrosyl tRNA synthetase (TcYRS) _High Tyrosine SOP. Further: in the data most compounds retested in dose-response had high values. The format is functional. To be noted: 30 µM.

Test [8] has as its target T4, Tyrosyl-tRNA synthetase, putative (Trypanosoma cruzi (strain CL Brener)). The experiment in a line: Trypanosoma cruzi tyrosyl tRNA synthetase (TcYRS) SOP. The format is functional. The settings on record: 30 µM.
The target of test [9] is Chromo domain-containing protein 1 (Saccharomyces cerevisiae (strain ATCC 204508 / S288c) (Baker's yeast)) (UniProt P32657). Put plainly: ScCHD-1 Enzyme Inhibition Assay. Further: in the data most compounds retested in dose-response had high values. The format is functional. The settings on record: 30 µM.
Chain of Chromo domain-containing protein 1 (Saccharomyces cerevisiae (strain ATCC 204508 / S288c) (Baker's yeast)) (P32657 whole entry, the tested form may be a part): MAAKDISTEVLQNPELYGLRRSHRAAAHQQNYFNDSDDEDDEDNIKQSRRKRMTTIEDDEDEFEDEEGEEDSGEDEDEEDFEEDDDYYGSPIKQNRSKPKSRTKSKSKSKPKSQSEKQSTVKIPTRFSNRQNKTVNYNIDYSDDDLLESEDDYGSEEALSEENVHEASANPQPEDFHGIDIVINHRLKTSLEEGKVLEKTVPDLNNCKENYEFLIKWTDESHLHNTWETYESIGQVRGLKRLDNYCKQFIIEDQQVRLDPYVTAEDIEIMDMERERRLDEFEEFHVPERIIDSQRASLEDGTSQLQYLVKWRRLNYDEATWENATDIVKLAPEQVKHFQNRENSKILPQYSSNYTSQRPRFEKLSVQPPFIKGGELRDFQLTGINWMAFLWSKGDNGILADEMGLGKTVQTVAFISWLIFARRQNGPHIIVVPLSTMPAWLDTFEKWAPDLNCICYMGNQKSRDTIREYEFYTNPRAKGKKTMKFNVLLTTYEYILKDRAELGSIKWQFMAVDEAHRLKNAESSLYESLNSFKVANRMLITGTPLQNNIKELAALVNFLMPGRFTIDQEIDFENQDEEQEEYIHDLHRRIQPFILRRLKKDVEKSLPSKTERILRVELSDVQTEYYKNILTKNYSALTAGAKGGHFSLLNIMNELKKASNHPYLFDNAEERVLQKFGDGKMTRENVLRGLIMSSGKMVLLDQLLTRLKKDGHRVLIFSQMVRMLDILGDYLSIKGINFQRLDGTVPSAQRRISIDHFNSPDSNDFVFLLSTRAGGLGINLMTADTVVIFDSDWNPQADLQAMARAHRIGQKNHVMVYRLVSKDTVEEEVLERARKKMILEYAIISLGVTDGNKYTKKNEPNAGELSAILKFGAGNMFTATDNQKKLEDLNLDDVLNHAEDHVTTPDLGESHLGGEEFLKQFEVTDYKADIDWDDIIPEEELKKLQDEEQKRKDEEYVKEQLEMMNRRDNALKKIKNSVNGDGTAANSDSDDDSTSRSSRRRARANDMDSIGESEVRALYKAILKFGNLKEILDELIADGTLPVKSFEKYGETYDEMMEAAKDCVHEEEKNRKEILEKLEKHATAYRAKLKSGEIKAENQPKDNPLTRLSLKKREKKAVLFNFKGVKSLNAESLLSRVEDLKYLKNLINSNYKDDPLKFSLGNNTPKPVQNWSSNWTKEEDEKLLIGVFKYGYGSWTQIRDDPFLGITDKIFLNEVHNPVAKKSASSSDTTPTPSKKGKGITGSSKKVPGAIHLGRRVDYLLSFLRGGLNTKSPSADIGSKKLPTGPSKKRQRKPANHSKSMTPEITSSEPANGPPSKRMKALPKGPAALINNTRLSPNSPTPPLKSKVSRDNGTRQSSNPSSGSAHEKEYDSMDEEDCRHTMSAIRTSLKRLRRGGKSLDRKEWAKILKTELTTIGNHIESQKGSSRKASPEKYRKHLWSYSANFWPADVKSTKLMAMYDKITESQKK

Chain of Protein translocase subunit SecA (Escherichia coli (strain K12)) (P10408 whole entry): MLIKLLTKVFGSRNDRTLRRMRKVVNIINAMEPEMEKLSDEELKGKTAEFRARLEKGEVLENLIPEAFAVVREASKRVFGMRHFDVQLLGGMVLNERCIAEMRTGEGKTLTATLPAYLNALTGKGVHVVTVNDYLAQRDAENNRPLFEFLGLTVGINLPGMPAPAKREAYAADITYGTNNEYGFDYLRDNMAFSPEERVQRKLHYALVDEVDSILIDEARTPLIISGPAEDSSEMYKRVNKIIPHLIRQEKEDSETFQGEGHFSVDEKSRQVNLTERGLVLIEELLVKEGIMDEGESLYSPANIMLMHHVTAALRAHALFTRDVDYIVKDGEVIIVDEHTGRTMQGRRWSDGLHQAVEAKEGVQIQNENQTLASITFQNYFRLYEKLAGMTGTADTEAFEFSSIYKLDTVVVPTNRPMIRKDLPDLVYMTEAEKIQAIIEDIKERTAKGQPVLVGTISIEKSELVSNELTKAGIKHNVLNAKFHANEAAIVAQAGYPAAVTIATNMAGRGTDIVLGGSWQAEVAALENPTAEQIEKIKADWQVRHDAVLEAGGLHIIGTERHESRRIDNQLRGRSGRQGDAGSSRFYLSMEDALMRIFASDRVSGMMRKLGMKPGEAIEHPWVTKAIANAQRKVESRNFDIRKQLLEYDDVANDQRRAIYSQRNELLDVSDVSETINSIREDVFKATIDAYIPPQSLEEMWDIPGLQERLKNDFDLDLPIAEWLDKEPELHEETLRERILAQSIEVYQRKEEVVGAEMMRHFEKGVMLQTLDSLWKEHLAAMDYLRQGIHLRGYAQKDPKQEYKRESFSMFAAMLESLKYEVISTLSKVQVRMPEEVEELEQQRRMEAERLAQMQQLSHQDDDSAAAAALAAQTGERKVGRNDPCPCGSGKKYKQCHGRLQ

As for `N#Cc1ccc(C(=O)N2CC[C@H]3[C@@H]2CCC(=O)N3c2ccccc2)cc1`, the Percent Effect in [1] was 1.09%; in test [2] it was 0%; in test [3], 6.69%; in test [4], -7.59%; in the test with Trypanosoma cruzi, -7.68%; in test [5], 4.89%. Besides, the Percent Effect is 6.08% in test [6]; 0.115% in the test filed under Homo sapiens; 4.25% in [7]; 11.5% in test [8]; -4.7% in [9].

Turning to `CCc1nsc(NC2CCCn3nc(CC)nc32)n1` (stereo not given), the Percent Effect is -6.19% in [1]; 8% in test [2]; -4.68% in test [3]; 26% in test [4]; 7.3% in the test with Trypanosoma cruzi; 6.25% in [5]. In addition, the Percent Effect in test [6] is 13.6%; in the test listed under Homo sapiens it was 0.363%; in test [7] it was 3.83%; in test [8], 13.6%; in [9] it was -7.22%.

Take `Cn1cccc1C(=O)N1CC[C@H]2C[C@@H](c3ccncn3)O[C@@H]2C1`: the Percent Effect was -5.79% in [1]; 13.5% in test [2]; 3.37% in test [3]; -2.88% in test [4]; -0.684% in the test on Trypanosoma cruzi; 6.69% in [5]. Moreover, the Percent Effect in test [6] is 14.6%; in the test listed under Homo sapiens, 2.31%; in test [7], 4.32%; in [8], 5.13%; in [9], -0.0971%.

As for `COc1ccc(CCN2CCC(N3CCN(C)C3=O)CC2)cc1`, the Percent Effect in test [1] is -6.17%; in test [2], 13%; in test [3], 0.0857%; in test [4] it was 0.317%; in the test on Trypanosoma cruzi, -1.87%; in [5] it was -4.98%. Moreover, the Percent Effect was 8.45% in test [6]; 4.3% in the test filed under Homo sapiens; 4.85% in test [7]; 12.2% in [8]; -7.97% in test [9].

With `COCCN(Cc1ccoc1)C(=O)c1ccccc1Cl`, the Percent Effect is -4.82% in test [1]; 0% in test [2]; 0.957% in test [3]; -4.22% in test [4]; -4.24% in the test on Trypanosoma cruzi; -1.94% in [5]. Moreover, the Percent Effect in [6] was 0.522%; in the test listed under Homo sapiens it was 14.2%; in [7] it was 1.06%; in test [8] it was 1.28%; in [9], -1.4%.

Take `CC(NC(=O)NCCNc1ncccn1)c1cccs1` (stereo not given): the Percent Effect was -2.16% in [1]; 31.2% in [2]; 32.1% in test [3]; 6.3% in test [4]; 7.12% in the test on Trypanosoma cruzi; -2.49% in test [5]. Further, the Percent Effect in test [6] was 4.9%; in the test filed under Homo sapiens, 12.3%; in [7], 8.74%; in test [8] it was 24.4%; in test [9], -9.75%.

For the compound `COc1ccccc1OC1(C(=O)O)CCN(c2nccnc2C)CC1`, the Percent Effect was -2.61% in test [1]; 5.48% in test [2]; -1.61% in [3]; 9.27% in [4]; 1.19% with Trypanosoma cruzi; -5.19% in [5]. The Percent Effect in test [6] was 9.16%; in the test listed under Homo sapiens, -8.06%; in [7], 5.21%; in test [8] it was 23.5%; in test [9], -6.84%.

`O=C1N(Cc2cccc(F)c2F)CCCC1(O)CN1CCCOCC1` (stereo not given): the Percent Effect in test [1] was -6.11%; in [2], -5.33%; in test [3] it was -3.73%; in [4], 6.26%; in the test with Trypanosoma cruzi it was 1.46%; in [5] it was 0%. Moreover, the Percent Effect is 5.06% in test [6]; 5.93% in the test filed under Homo sapiens; 4.92% in test [7]; 11.1% in [8]; -4.58% in [9].

As to `CC(=O)N1CCC2(CC1)CC(Oc1ccccc1)CO2` (stereo not given), the Percent Effect was 1.79% in test [1]; 2.74% in test [2]; 2.24% in [3]; 9.38% in test [4]; -4.17% in the test with Trypanosoma cruzi; -1.2% in test [5]. In addition, the Percent Effect in [6] is 19.6%; in the test listed under Homo sapiens it was 1.3%; in test [7], 6.25%; in test [8], 8.64%; in test [9], 3.27%.

Turning to `Cc1cccc(N2Cc3nc(=O)[nH]n3C2=O)c1`, the Percent Effect in test [1] is 1.1%; in [2], 4%; in test [3] it was 3.29%; in test [4] it was -0.713%; in the test with Trypanosoma cruzi, -4.52%; in test [5], -9.33%. Also, the Percent Effect in test [6] is 19.6%; in the test listed under Homo sapiens it was -0.119%; in test [7] it was 5.29%; in [8], 5.13%; in test [9] it was -4.23%.
